Screens (PubChem BioAssay)
Compounds with a hit are over-represented: about 7.3% of the library has one in this group of screens.
HCV inhibitor – inhibitors of hepatitis C virus infection; 340,000 compounds, 3.4% hits; Potency, µM (highest dose often 41.8 µM), for the others: at the highest dose activity change, negative = inhibition, usual class: inhibitors; AID 651820; Huh7.5.1 HCVcc-Cre infection, luciferase reporter, 44 h; active means well fitted inhibition curve with a large enough effect; inconclusive means small, poorly fitted or top-dose-only effect, or another doubt; inactive means no such curve, though single readings can be large or run the other way; further: potency means the concentration at half of the fitted maximal effect
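Antiviral activity was scored by luciferase reporter output from cells infected with HCVcc-Cre (~0.5 moi) in presence of compound, 44 h infection period, cells seeded 1,000/well 4 h prior.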
HCMV antiviral – blocks human cytomegalovirus replication. activity change, negative = inhibition, % at 57.5 µM. 410,000 compounds, 4.5% hits. HFF cells, HCMV-luciferase reporter, 72 h; active compounds read low. AID 1259415; in the data active means activity change below about -60%; inconclusive means no clear call, values can overlap the other calls; inactive means above about -39%
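Cell-based, HFFs, 1000 cells/well, 16 h 37C; cpds in DMSO + HCMV-luc, MOI 1 PFU/cell; 72 h 37C; OneGlo luminescence after 5 min RT; norm. to buffer vs Salinomycin 10uM.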
FMDV inh – antivirals against foot and mouth disease virus. AID 1159524. Potency, µM (titrated, usually from 57.9 µM), without a hit: at the highest dose activity change, negative = inhibition, actives largely listed as inhibitors. 410,000 compounds, 1.2% hits. FMDV antiviral cell-based qHTS; calls by dose curve; tested in HEK293T cells; further: read-out not given here; potency means the concentration at half of the fitted maximal effect; nearly all actives have a fitted effect of over 45% in size
Vaccinia mCherry – inhibitors of vaccinia virus infection (mCherry reporter signal); Vaccinia virus mCherry reporter infection, fluorescence; Potency, µM (series often up to 36.5 µM), without a hit: at the highest dose activity change, negative = inhibition, most hits filed as inhibitors; 310,000 compounds, 0.63% hits; AID 720579; calls by dose curve; tested in A549 cells; further: potency means the concentration at half of the fitted maximal effect; nearly all actives have a fitted effect of over 35% in size
VACV Venus inh – inhibitors of vaccinia virus (Venus reporter); Vaccinia virus Venus reporter expression, fluorescence; Potency, µM (titrated, usually from 36.5 µM), for inactives: top-dose activity change, negative = inhibition, hits mostly inhibitors; 330,000 compounds, 0.46% hits; AID 720580; calls by dose curve; tested in A549 cells; further: potency means the concentration at half of the fitted maximal effect; nearly all actives have a fitted effect of over 30% in size
* hit, by the source's call; [ ] = remark or other dose. On the % scale 0 is the no-effect control and ±100 the full control effect.

For COc1ccc(/C=N/n2c(=O)[nH]c3c([nH]c4ccc(Br)cc43)c2=O)cc1CN1CCOCC1 the results were HCV inhibitor 3%, HCMV antiviral 71, FMDV inh -19%, Vaccinia mCherry -20% and VACV Venus inh -19%.
Screening CCn1nc(C)c2c(-c3ccccc3)cc(=O)n(C(C)C(=O)Nc3ccc(OC)c(OC)c3)c21 (centres undefined) returned HCMV antiviral 2, FMDV inh -24%, Vaccinia mCherry -6% and VACV Venus inh 3%.
`COc1ccccc1/C=C(/C(=O)OCC(=O)Nc1ccc(N(C)C)cc1)c1ccccc1` gave HCV inhibitor inconclusive, HCMV antiviral -16, FMDV inh -19%, Vaccinia mCherry inactive and VACV Venus inh -12%.
COc1ccccc1/C=N/NC(=O)c1nnn(-c2nonc2N)c1-c1cccs1 was read as HCV inhibitor 35% and FMDV inh -16%.
Screening CN(C)CCOc1nc(-c2ccccc2)nc2c1oc1ccccc12 returned HCV inhibitor inconclusive, HCMV antiviral -77*, FMDV inh 0% and VACV Venus inh 1%.
`COC1CCN(C(=O)c2ccc(OC3CCN(CCc4ccccc4)CC3)cc2)CC1` gave HCV inhibitor -4%, HCMV antiviral -23, FMDV inh -10%, Vaccinia mCherry 5% and VACV Venus inh -2%.
`CCn1nc(C(=O)Nc2ccc(Cl)c(S(=O)(=O)N3CCOCC3)c2)c2ccccc2c1=O` gave HCV inhibitor 11µM*, HCMV antiviral -10, FMDV inh inconclusive, Vaccinia mCherry inactive and VACV Venus inh -14%.
For Cc1ccccc1NC(=O)Cc1nc(COC(=O)c2ccc(S(C)(=O)=O)c([N+](=O)[O-])c2)cs1 the results were HCV inhibitor 10µM* and FMDV inh inconclusive.
For CCCCCOc1ccc(NC(=O)c2cc(SC)ccc2Cl)cc1 the results were HCV inhibitor inconclusive, HCMV antiviral -60*, FMDV inh -11%, Vaccinia mCherry -4% and VACV Venus inh -1%.
O=C(c1cc2c(=O)oc3ccccc3c2s1)N1CCN(c2cccc(Cl)c2)CC1 was read as HCMV antiviral -62*, FMDV inh -7%, Vaccinia mCherry 4% and VACV Venus inh -6%.
Cc1ccnc(NC(=O)Cc2ccc(-c3ccccc3)cc2)c1 was read as HCV inhibitor 4µM*, HCMV antiviral -90* and FMDV inh 54%.
Screening CC1c2ccccc2SC(CCCN(C)C)c2ccccc21 (centres undefined) returned HCV inhibitor inconclusive, HCMV antiviral -61*, FMDV inh inconclusive, Vaccinia mCherry -28% and VACV Venus inh -14%.
For Cc1cc(C(=O)N/N=C/c2ccc3c(c2)OCO3)c(C)n1-c1ccc(F)cc1 the results were HCV inhibitor inconclusive, HCMV antiviral inconclusive, FMDV inh 46%, Vaccinia mCherry -1% and VACV Venus inh -4%.
`C=CCN1CC[C@]23c4c5ccc(O)c4O[C@H]2/C(=N/NC(=O)c2ccccc2)CC[C@@]3(O)[C@H]1C5` gave HCV inhibitor -3%, HCMV antiviral -64*, FMDV inh inconclusive, Vaccinia mCherry inactive and VACV Venus inh -8%.
For COc1ccccc1-c1cc(C(F)(F)F)nc(S(=O)(=O)CCCC(=O)O)n1 the results were HCV inhibitor 28%, HCMV antiviral -14 and FMDV inh 25µM*.
COC(CN1C(=O)C(=O)/C(=C(/O)c2ccccc2)C1c1ccccn1)OC (centres undefined) was read as HCV inhibitor 11%, HCMV antiviral -12 and FMDV inh -7%.
`Cc1ccc(C(=O)Nc2cccc(S(=O)(=O)N3CCOCC3)c2)cc1[N+](=O)[O-]` gave HCV inhibitor inconclusive, HCMV antiviral inconclusive and FMDV inh -4%.
For COc1ccc2cc(CN(Cc3ccco3)C(c3nnnn3C3CCCCC3)C(C)C)c(=O)[nH]c2c1 (centres undefined) the results were HCV inhibitor inconclusive, HCMV antiviral -24, FMDV inh 16µM* and VACV Venus inh -16%.
For CCOc1ccc2nc(N(CCN(C)C)C(=O)c3ccc4c(c3)CCCC4)sc2c1 the results were HCV inhibitor inconclusive, FMDV inh -21%, Vaccinia mCherry -10% and VACV Venus inh -20%.
`O=C(CN1CCN(Cc2ccccc2)CC1)Nc1cccc(Cl)c1Cl` gave HCMV antiviral -18, FMDV inh -19%, Vaccinia mCherry -11% and VACV Venus inh -14%.
Screening Cc1ccc(C(=O)N2CCC(C(=O)c3c(C)cc(C)cc3C)CC2)cc1 returned HCV inhibitor 11µM* and FMDV inh inconclusive.
Screening COc1ccc(C(=O)O/N=C(\N)c2ccccc2)cc1 returned HCV inhibitor -2%, HCMV antiviral 54, FMDV inh inconclusive, Vaccinia mCherry -14% and VACV Venus inh -7%.
`CCOc1ccc(S(=O)(=O)N(CC)CC)cc1NS(=O)(=O)c1ccc(F)c(F)c1F` gave HCV inhibitor 16%, HCMV antiviral -20, FMDV inh 23%, Vaccinia mCherry 4µM* and VACV Venus inh 4.5µM*.
For O=C(Nc1nc2c(Cl)cccc2s1)c1ccc(S(=O)(=O)N2CCc3ccccc32)cc1 the results were HCMV antiviral -29, FMDV inh inconclusive, Vaccinia mCherry inconclusive and VACV Venus inh inconclusive.
`CCC(C)CCN1C(Nc2ccccc2)=NC[C@@H]1Cc1ccccc1` (some centres undefined) gave HCV inhibitor -7%, HCMV antiviral -100*, FMDV inh inconclusive, Vaccinia mCherry -9% and VACV Venus inh -7%.
`CC1(C(=O)NS(=O)(=O)c2cccs2)CCN1C(=O)CC(c1ccccc1)c1ccccc1` (centres undefined) gave HCMV antiviral 7.
For CCc1ccccc1N1C(=O)N(Cc2cccc(Cl)c2)c2ccccc2S1(=O)=O the results were HCMV antiviral -105*, FMDV inh inconclusive, Vaccinia mCherry -1% and VACV Venus inh -1%.
`CN(C)S(=O)(=O)c1ccc(Cl)c(NC(=O)C2CCN(S(=O)(=O)c3cccs3)CC2)c1` gave HCV inhibitor inconclusive, HCMV antiviral -66* and FMDV inh inconclusive.
`C=CCOc1ccccc1C(=O)/C=C1/C(=O)Nc2ccccc21` gave HCV inhibitor -13%, HCMV antiviral -103* and FMDV inh 40µM*.
For Nc1c(Cl)nc(-c2ccccc2)nc1Cl the results were HCV inhibitor inconclusive, HCMV antiviral -72*, FMDV inh 22%, Vaccinia mCherry inactive and VACV Venus inh -6%.
Screening COc1ccc(N2CCN(CCCn3cnc4c(OC)ncnc43)CC2)cc1 returned HCMV antiviral -9, FMDV inh -18%, Vaccinia mCherry -3% and VACV Venus inh -6%.
`O/C(=C\c1ccc2ccccc2n1)c1ccncc1` gave HCV inhibitor -21%, HCMV antiviral -101*, FMDV inh -6%, Vaccinia mCherry -5% and VACV Venus inh -20%.
